In PubChem BioAssay (Tox21) one finds Potency and outcome data, which are given here for nine molecules.

Inconclusive results are not listed. Active and inactive are the calls of the source. Unless noted, calls come from the whole dose curve; as a rule, active = well fitted curve in the direction sought with a large enough effect in the repeat runs; inconclusive = weak or mixed curves; inactive = no such curve, though single readings can be large; an effect the other way counts as inactive or inconclusive.

The nature of assay [1]: qHTS assay to identify small molecule antagonists of the estrogen receptor alpha (ER-alpha) signaling pathway using the BG1 cell line in the presence of 0.1 nM 17-beta-estradiol - cell viability counter screen (AID 1259241). Note: nearly all actives have a fitted effect of over 40% in size. The gist of the method:
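VM7Luc4E2 cells (endogenous full-length ER-alpha, 4xERE-luciferase), cultured 5 days in charcoal-stripped serum, exposed to compounds with 0.1 nM 17beta-estradiol (final) for 22 hr at 37C. Viability read in same wells as live-cell protease fluorescence after 30 min.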
(qHTS replaces the single test concentration by a dilution series.)

The nature of assay [2]: qHTS assay to identify small molecule antagonists of the androgen receptor (AR) signaling pathway using the MDA cell line in the presence of 0.5 nM R1881 - cell viability counter screen (AID 1259242). Note: nearly all actives have a fitted effect of over 45% in size. In short, it runs like this:
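Live-cell protease activity was measured by CellTiter-Fluor fluorescence after 30 min. Before that, MDA-kb2 MMTV-luciferase cells had 16 hr at 37C without CO2, exposed to test compounds and 0.5 nM R1881 final.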

Assay [3] has as its target Estrogen receptor (Homo sapiens) (UniProt P03372). Kind of assay: qHTS assay to identify small molecule antagonists of the estrogen receptor alpha (ER-alpha) signaling pathway using the BG1 cell line in the presence of 0.1 nM 17-beta-estradiol (AID 1259244). Note: nearly all actives have a fitted effect of over 50% in size. The gist of the method: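 Luciferase luminescence (ONE-Glo, 30 min at room temperature) was read after 22 hr at 37C exposure to compounds plus 17beta-estradiol at 0.1 nM final. Cells were VM7Luc4E2 with endogenous ER-alpha and an ERE-driven luciferase, pre-cultured 5 days in hormone-depleted medium.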

The nature of assay [4]: qHTS assay to identify small molecule HDAC inhibitors (AID 1259364). Note: top concentration of the series differs between compounds; nearly all actives have a fitted effect of over 45% in size. The gist of the method: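 Luminescence read after 30 min room-temperature HDAC-Glo incubation measures cellular class I/II HDAC activity. Compounds were applied for 2 hr at 37 C to HCT-116 wild-type cells seeded the day before.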
The nature of assay [5]: qHTS assay to identify small molecule HDAC inhibitors - cell viability counter screen (AID 1259365). Note: series mostly up to about 92 µM; nearly all actives have a fitted effect of over 50% in size. The gist of the method:
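Wild-type HCT-116 cells, 1,500/well, cultured overnight, then compound-treated 2 h at 37 C. Viability measured as ATP luminescence with CellTiter-Glo after 30 min at room temperature.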

Assay [6] in a line: qHTS assay to identify small molecule agonists of the sonic hedgehog signaling (Shh) pathway - cell viability counter screen (AID 1259366). Note: nearly all actives have a fitted effect of over 50% in size. In short, it runs like this:
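NIH/3T3-derived Gli1-Luc reporter cells, 2,000 per well, received compound after 4 h and were treated about 23 h at 37C. Viability measured in the same wells by CellTiter-Fluor fluorescence after 1 h.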

The nature of assay [7]: qHTS assay to identify small molecule antagonists of the sonic hedgehog signaling (Shh) pathway - cell viability counter screen (AID 1259367). Note: nearly all actives have a fitted effect of over 55% in size. The gist of the method:
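CellTiter-Fluor signal in conditioned medium-stimulated 3T3 Gli1-Luc cells, 23 hr compound exposure, 37C.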

The nature of assay [8]: qHTS assay to identify small molecule agonists of the sonic hedgehog signaling (Shh) pathway (AID 1259368; calls by dose curve;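 note: NIH/3T3-derived 3T3Gli1-Luc cells carrying a stable Gli1-driven firefly luciferase reporter; series mostly up to about 92 µM; nearly all actives have a fitted effect of over 15% in size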). The gist of the method:
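Luminescence was read after 30 min at room temperature with luciferase reagent. Before that, 3T3Gli1-Luc cells (NIH/3T3 clone, stable Gli1-Luc reporter; 2,000/well) were exposed to compounds for 24 hr at 37C, 5% CO2, compounds being added 4 hr post-plating.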

Assay [9] can be described thus: qHTS assay to identify small molecule antagonists of the sonic hedgehog signaling (Shh) pathway (AID 1259369; calls by dose curve; note: nearly all actives have a fitted effect of over 45% in size; note: potency is the fitted concentration of half-maximal effect). The gist of the method: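 Antagonist mode: compound added to 3T3 Gli1-Luc cells followed by conditioned-medium stimulation, 24 h at 37 C, 5% CO2. Inhibition taken as loss of Gli1-driven luciferase luminescence.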
Assay [10] deals with Estrogen receptor beta (Homo sapiens) (UniProt Q92731). In words: qHTS assay to identify small molecule antagonists of the estrogen receptor beta (ER-beta) signaling pathway (AID 1259378; active = well fitted inhibition curve with a large enough effect in the signal ratio in the repeat runs, not every such curve was filed as active; the % refers to the signal ratio). The gist of the method: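 Antagonist mode: compounds added to beta-lactamase reporter HEK293T ER-beta-UAS cells stimulated with E2 (1nM final), 16 hr at 37C. LiveBLAzer B/G FRET substrate, 2 hours room temperature, fluorescence read-out.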

A short description of assay [11]: qHTS assay to identify small molecule agonists of the androgen receptor (AR) signaling pathway in the presence of an antagonist - cell viability counter screen (AID 1259379).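 Note: MDA-kb2 human breast cancer cells carrying an MMTV luciferase reporter; series mostly up to about 92 µM; nearly all actives have a fitted effect of over 25% in size.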 The gist of the method: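 Cytotoxicity counter-screen run in the same wells as the nilutamide-challenged (3.0 µM final) AR agonist assay in MDA-kb2 cells. Compounds tested at 15 concentrations for 16 h, 37 °C without CO2; CellTiter-Fluor fluorescence read.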

Assay [12] is described as follows: qHTS assay to identify small molecule agonists of the estrogen receptor beta (ER-beta) signaling pathway - cell viability counter screen (AID 1259380). Note: nearly all actives have a fitted effect of over 30% in size. Note: potency is the fitted concentration of half-maximal effect. In short, it runs like this:
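Cell viability counter screen: CellTiter-Glo luminescence (30 min, room temperature) measured in the same wells as the beta-lactamase readout, after 16 hr compound exposure at 37C of ER-beta-bla HEK293T cells in 2% charcoal-stripped FBS medium.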

Assay [13] in a line: qHTS assay to identify small molecule antagonists of the estrogen receptor beta (ER-beta) signaling pathway - cell viability counter screen (AID 1259382).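 Note: HEK293T cells carrying ER-beta-UAS-bla reporter stimulated with estradiol; series mostly up to about 92 µM; nearly all actives have a fitted effect of over 55% in size.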 The gist of the method: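 Cytotoxicity was measured in the same wells by CellTiter-Glo luminescence after 30 min at room temperature. Cells were ER-beta-bla HEK293T in charcoal-stripped serum, given compound together with 1 nM E2 and incubated 16 h at 37C.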

The target in assay [14] is Estrogen receptor (Homo sapiens) (UniProt P03372). In words: qHTS assay to identify small molecule agonists of the estrogen receptor alpha (ER-alpha) signaling pathway in the presence of an antagonist (AID 1259383; calls by dose curve; note: top concentration of the series differs between compounds; nearly all actives have a fitted effect of over 15% in size). In short, it runs like this:
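Agonist-mode confirmation run in the presence of 10.0nM (final) ICI-182,780 antagonist. The reporter was ERE-driven luciferase in VM7Luc4E2 cells, grown in charcoal-stripped serum. Cells were exposed to 15-concentration compound series for 22hr, then ONE-Glo luminescence was read.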

The nature of assay [15]: qHTS assay to identify small molecule agonists or antagonists of the thyroid stimulating hormone receptor (TSHR) signaling pathway - wild type cell line counter screen (AID 1259384; calls by dose curve). In short, it runs like this:
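Counter screen in untransfected Hek293: compounds (15-point titration, triplicate) plus phosphodiesterase inhibitor Ro20-1724 added after 18 h plating; 30 min RT. Intracellular cAMP via competitive d2/cryptate immunoassay, 1 h incubation.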

Assay [16] has as its target Thyrotropin receptor (Homo sapiens) (UniProt P16473). Kind of assay: qHTS assay to identify small molecule antagonists of the thyroid stimulating hormone receptor (TSHR) signaling pathway (AID 1259385; calls by dose curve; note: nearly all actives have a fitted effect of over 20% in size). In short, it runs like this: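 Antagonist mode: compound-treated TSHR-expressing HEK293 cells were stimulated with 1.5 ng/mL TSH (final) in presence of Ro20-1724 for 30 min at RT. HTRF cAMP detection after 1 h; each compound tested at 15 concentrations, triplicate.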

The target of assay [17] is Estrogen receptor beta (Homo sapiens) (UniProt Q92731). In words: qHTS assay to identify small molecule agonists of the estrogen receptor beta (ER-beta) signaling pathway (AID 1259377; active = well fitted activation curve with a large enough effect in the signal ratio in the repeat runs, not every such curve was filed as active; the % refers to the signal ratio). In short, it runs like this: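 ER-beta-UAS-bla HEK293T cells in medium with 2% charcoal-stripped FBS were exposed to compounds for 16 h at 37C. Beta-lactamase reporter activity was read as fluorescence after 2 h with LiveBLAzer B/G FRET substrate at room temperature.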

The nature of assay [18]: qHTS assay to identify small molecule phospholipidosis (PLD) inducers (AID 1259344; active = well fitted curve in the direction sought with a large enough effect; an effect the other way counts as inactive or inconclusive). In short, it runs like this:
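Accumulated phospholipid, stained red by LipidTOX during 24 h compound treatment of HepG2 cells at 37 C, is quantified from images as pit number and intensity, normalised per cell using Hoechst-stained nuclei.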

Estrogen receptor beta (Homo sapiens), sequence (Q92731 whole entry, looked up): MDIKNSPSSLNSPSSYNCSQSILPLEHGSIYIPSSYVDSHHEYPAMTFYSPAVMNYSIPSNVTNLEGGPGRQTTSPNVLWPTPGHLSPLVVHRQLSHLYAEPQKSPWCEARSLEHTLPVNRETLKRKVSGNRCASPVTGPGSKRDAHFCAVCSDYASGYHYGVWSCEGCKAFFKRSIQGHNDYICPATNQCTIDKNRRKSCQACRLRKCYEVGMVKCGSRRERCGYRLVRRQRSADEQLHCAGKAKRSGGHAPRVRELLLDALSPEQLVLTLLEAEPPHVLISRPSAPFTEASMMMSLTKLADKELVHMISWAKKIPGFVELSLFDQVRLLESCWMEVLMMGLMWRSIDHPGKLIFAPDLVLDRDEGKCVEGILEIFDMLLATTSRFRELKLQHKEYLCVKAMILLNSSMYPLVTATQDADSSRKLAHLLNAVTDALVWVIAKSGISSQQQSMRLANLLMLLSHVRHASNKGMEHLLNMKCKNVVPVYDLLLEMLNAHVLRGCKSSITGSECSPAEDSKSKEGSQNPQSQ
Estrogen receptor (Homo sapiens), sequence (P03372 whole entry, looked up): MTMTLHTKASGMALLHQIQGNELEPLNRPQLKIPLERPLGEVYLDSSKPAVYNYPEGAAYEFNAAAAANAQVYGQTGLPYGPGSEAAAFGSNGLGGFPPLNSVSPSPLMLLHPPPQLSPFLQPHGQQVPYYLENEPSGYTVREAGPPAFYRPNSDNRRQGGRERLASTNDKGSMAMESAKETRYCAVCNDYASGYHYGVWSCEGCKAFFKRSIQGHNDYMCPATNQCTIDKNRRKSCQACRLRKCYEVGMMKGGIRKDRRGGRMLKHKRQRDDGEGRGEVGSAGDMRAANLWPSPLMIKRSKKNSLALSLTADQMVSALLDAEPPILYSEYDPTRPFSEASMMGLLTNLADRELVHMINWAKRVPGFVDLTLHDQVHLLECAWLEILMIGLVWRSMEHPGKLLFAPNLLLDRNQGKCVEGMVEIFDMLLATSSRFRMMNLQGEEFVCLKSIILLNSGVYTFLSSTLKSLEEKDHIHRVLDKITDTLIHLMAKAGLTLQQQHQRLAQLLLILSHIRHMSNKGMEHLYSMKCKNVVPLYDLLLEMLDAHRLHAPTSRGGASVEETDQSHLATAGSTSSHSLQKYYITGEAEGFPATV
Thyrotropin receptor (Homo sapiens), sequence (P16473 whole entry, looked up): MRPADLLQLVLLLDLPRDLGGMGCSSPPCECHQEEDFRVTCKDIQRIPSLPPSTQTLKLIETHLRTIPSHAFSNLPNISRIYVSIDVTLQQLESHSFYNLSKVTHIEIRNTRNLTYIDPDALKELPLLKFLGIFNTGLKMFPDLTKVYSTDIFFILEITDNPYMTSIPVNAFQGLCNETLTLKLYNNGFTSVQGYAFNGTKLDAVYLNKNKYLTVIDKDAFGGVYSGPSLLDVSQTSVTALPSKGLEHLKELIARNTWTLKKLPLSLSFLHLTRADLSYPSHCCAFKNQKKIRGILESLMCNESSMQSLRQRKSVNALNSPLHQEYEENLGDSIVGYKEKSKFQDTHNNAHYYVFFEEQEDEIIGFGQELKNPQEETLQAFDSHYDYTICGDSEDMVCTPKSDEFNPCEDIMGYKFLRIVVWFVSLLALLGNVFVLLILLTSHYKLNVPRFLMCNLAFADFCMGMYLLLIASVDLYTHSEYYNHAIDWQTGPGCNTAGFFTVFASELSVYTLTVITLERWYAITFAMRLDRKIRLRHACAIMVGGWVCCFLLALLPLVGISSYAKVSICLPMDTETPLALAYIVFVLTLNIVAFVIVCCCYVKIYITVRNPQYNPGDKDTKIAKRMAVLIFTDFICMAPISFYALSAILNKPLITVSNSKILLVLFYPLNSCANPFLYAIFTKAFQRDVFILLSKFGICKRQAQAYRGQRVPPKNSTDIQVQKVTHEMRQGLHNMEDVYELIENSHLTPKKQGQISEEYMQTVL

For `CN(C)C(=O)Nc1cccc(OC(=O)NC(C)(C)C)c1`, the Potency entry in assay [1], in [2], in assay [3], in assay [4], in [5] and in [6] was “inactive” in each case. Also, the Potency entry in assay [7], in [8], in assay [9], in [10], in assay [11] and in assay [12] was “inactive” throughout. Moreover, the Potency result in assay [13], in assay [14] and in assay [16] was “inactive” in each case. In assay [15], the result was inactive.

Take `CCC(C)(C)O`: the Potency entry in [1], in assay [2], in assay [3], in assay [4], in [5] and in assay [6] was “inactive” in each case. For the same molecule, the Potency entry in [7], in assay [8], in assay [9], in [11], in [13] and in assay [14] was “inactive” in each case. In addition, in [15], the outcome was inactive.

`CCC[N+](CCC)(CCC)CCC`: the Potency entry in assay [1], in assay [2], in [3], in [4], in [6] and in assay [7] was “inactive” throughout. Besides, the Potency result in [8], in assay [9], in [11], in [12], in [13] and in assay [14] was “inactive” each time.

In the case of `COc1cc(CC(C)N)c(OC)cc1Br` (configuration not stated), the Potency result in assay [1], in assay [2], in assay [3], in [4], in [5] and in assay [6] was “inactive” each time. Also, the Potency result in assay [7], in assay [8], in [11], in assay [14] and in assay [16] was “inactive” in each case. The Potency in assay [9] is 15.9 µM (active); in assay [12], 63.2 µM (active). The molecule was classed as inactive in assay [15].

With `OCCSSCCO`, the Potency result in assay [1], in assay [2], in [3], in assay [4], in assay [5] and in [6] was “inactive” throughout. For the same molecule, the Potency entry in [7], in assay [8], in assay [9], in assay [11], in assay [12] and in assay [13] was “inactive” in each case. The Potency entry in assay [14] is “inactive”.

`CCCCC(CC)COC(=O)c1c(Br)c(Br)c(Br)c(Br)c1C(=O)OCC(CC)CCCC` (configuration not stated): the Potency result in assay [1], in assay [2], in [3], in [4], in [5] and in assay [6] was “inactive” each time. The Potency result in [7], in [9], in assay [17], in [10], in assay [11] and in assay [12] was “inactive” each time. For the same molecule, the Potency entry in assay [13], in assay [14] and in assay [16] was “inactive” throughout. Further, the call in assay [15] was inactive.

As to `COc1cc(C[C@@H](C)N)c(OC)cc1Br`, the Potency result in [1], in assay [2], in assay [3], in assay [4], in assay [5] and in [7] was “inactive” throughout. In addition, the Potency entry in assay [8], in [11], in [14] and in assay [16] was “inactive” in each case. The call in assay [18] and in assay [15] was inactive. In [12], the Potency was 35.3 µM (active).

With `CC(C)(c1ccccc1)c1cc(-n2nc3ccccc3n2)c(O)c(C(C)(C)c2ccccc2)c1`, the Potency entry in [1], in [2], in [3], in assay [4], in [5] and in [6] was “inactive” each time. Moreover, the Potency entry in assay [7], in assay [9], in assay [10], in assay [11], in assay [12] and in assay [14] was “inactive” throughout. In assay [16], the Potency entry is “inactive”. Besides, the molecule was classed as inactive in assay [15].

`CCOP(=O)(O)C(N)=O`: the Potency entry in assay [1], in [2], in assay [3], in assay [4], in assay [5] and in assay [6] was “inactive” throughout. Further, the Potency result in assay [7], in assay [8], in assay [9], in assay [17], in [10] and in [11] was “inactive” in each case. Also, the Potency result in [12], in assay [14] and in assay [16] was “inactive” throughout. Moreover, the outcome in assay [15] was inactive.
